The sample as a whole holds a higher share of hits than the screen did.
IDE exosite inh: displaces the probe from the exo-site of human IDE | P14735 | purified IDE, FL-6b probe fluorescence polarization; stronger effect = lower value | z-score at 20 µM | 6.3% of 17,000 active | AID 1259349;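 active = z-score of -3 or lower, meaning strong loss of probe binding signal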;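 note: His-tagged human IDE residues 42-1019 made in E. coli with 30 nM FL-6b probe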
Target sequence (P14735 42-1019 limits assumed): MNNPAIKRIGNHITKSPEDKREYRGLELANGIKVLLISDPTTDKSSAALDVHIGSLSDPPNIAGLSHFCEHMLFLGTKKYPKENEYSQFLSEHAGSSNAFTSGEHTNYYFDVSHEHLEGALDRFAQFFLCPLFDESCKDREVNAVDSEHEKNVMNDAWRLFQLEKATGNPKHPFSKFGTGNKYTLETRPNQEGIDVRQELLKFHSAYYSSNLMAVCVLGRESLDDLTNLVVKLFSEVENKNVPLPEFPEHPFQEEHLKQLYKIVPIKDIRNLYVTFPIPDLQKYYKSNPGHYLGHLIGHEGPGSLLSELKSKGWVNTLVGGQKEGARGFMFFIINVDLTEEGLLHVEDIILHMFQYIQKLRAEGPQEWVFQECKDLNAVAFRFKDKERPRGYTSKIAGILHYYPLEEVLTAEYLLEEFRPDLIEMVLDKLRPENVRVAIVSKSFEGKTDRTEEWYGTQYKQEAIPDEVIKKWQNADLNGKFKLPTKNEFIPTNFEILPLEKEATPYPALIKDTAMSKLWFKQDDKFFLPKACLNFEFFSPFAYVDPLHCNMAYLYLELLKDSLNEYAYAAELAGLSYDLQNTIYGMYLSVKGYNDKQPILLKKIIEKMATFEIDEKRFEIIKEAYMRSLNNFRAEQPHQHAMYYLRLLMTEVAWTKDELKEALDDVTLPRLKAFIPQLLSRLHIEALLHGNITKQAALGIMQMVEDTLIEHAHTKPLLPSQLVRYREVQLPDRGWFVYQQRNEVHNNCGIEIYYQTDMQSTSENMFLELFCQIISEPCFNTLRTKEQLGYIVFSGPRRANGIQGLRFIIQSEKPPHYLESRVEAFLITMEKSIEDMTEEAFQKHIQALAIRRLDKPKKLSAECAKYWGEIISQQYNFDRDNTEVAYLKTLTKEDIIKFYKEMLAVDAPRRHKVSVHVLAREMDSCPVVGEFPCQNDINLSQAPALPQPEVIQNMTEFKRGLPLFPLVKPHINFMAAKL
* marks the source's active call; other numbers are inactive results; ! = not confirmed by another sample.

SMILES	IDE exosite inh
C/C=C/c1ccc([C@@H]2[C@@H](CO)N(C(C)=O)[C@H]2CN(CC(C)C)C(C)=O)cc1	1.34
COc1cccc(CN2C[C@@H]3N[C@H](C2)C3c2ccc(-c3ccccc3OC)cc2)c1 (some centres not stated)	-8.57*!
COc1ccc(S(=O)(=O)N(C)C[C@H]2Oc3ccc(NC(=O)Nc4ccc(C(F)(F)F)cc4)cc3C(=O)N([C@@H](C)CO)C[C@@H]2C)cc1	1.25
O=C(C1CCOCC1)N1CC(=O)N2[C@H](C1)[C@@H](c1ccc(C#CC3CC3)cc1)[C@@H]2CO	-1.05
O=C(C[C@@H]1CC[C@@H](NS(=O)(=O)c2ccccc2F)[C@H](CO)O1)NCCCN1CCOCC1	0.582
COc1ccc(-c2ccc([C@H]3[C@@H](C#N)N(C(=O)C4CC4)[C@@H]3CO)cc2)cc1	0.402
COc1cccc(-c2ccc([C@@H]3[C@@H](CO)N4CCCCN(Cc5cncnc5)C[C@H]34)cc2)c1	0.317
CC(C)(O)C#Cc1ccc([C@H]2[C@H](CO)N3CCCCN(C(=O)c4cccnc4)C[C@@H]23)cc1	3.73
N#C[C@@H]1[C@H](c2ccccc2)[C@H](CO)N1C(=O)c1ccc2c(c1)OCO2	-0.233
N#C[C@H]1[C@H](c2ccc(C#CC3CCCC3)cc2)[C@@H](CO)N1C(=O)Cc1ccccn1	-0.699
O=C1CNC[C@H]2[C@H](c3ccc(C#CC4CCCCC4)cc3)[C@H](CO)N12	1.56
C[C@H]1CN([C@@H](C)CO)C(=O)c2ccccc2-c2ccccc2CO[C@@H]1CN(C)S(=O)(=O)c1cccc(C#N)c1	0.727
O=C(c1ccccc1F)N1C[C@H]2[C@@H](c3ccccc31)[C@@H](CO)N2Cc1ccc2c(c1)OCO2	-0.919
CCCNC(=O)N1[C@H](CO)[C@H](c2ccc(/C=C/c3ccccc3)cc2)[C@@H]1C#N	3.48
CS(=O)(=O)N1[C@H](C#N)[C@@H](c2ccc(-c3ccccc3F)cc2)[C@@H]1CO	-3.01*
CCCNC(=O)N1C[C@@H](O)COC[C@@H]2O[C@H](CC(=O)OC)CC[C@H]21	1.21
CN1CCCCN2[C@H](CO)[C@H](c3ccc(/C=C/c4ccccc4)cc3)[C@H]2C1	-2.99
Cc1cccc(S(=O)(=O)N2C[C@@H]3N[C@H](C2)C3c2ccc(-c3ccccc3C)cc2)c1 (some centres not stated)	-6.55*!
O=C(CN1CCOCC1)N1CCCCN2[C@H](C1)[C@H](c1ccc(Br)cc1)[C@@H]2CO	-1.16
O=C(Nc1cc(F)ccc1F)N1CCCCN2[C@@H](CO)[C@@H](c3ccc(-c4cncnc4)cc3)[C@@H]2C1	0.356
O=C(Cc1ccccn1)N1CC(=O)N2[C@H](CO)[C@H](c3ccc(-c4ccccc4)cc3)[C@@H]2C1	-3.71*
C/C=C/c1ccc([C@@H]2[C@H]3CN(C(=O)Nc4ccc(F)cc4)CCCCN3[C@H]2CO)cc1	0.179
O=C(CC1CC1)N1CC(=O)N2[C@H](CO)[C@H](c3ccc(C#Cc4ccccc4)cc3)[C@@H]2C1	-10*
Cc1ccc(-c2ccc([C@H]3[C@@H](CO)N4C(=O)CN(C(=O)Nc5ccc(F)cc5)C[C@H]34)cc2)cc1	1.58
COc1cccc(S(=O)(=O)N2C[C@@H]3N[C@H](C2)C3c2ccc(-c3ccccc3F)cc2)c1 (some centres not stated)	0.572
SMILES	IDE exosite inh
OC[C@@H]1[C@H](c2ccc(-c3cccnc3)cc2)[C@H]2CN(Cc3ccccn3)CCCCN12	-1.06
COc1ccc2c3c([nH]c2c1)[C@@H](CO)N(S(=O)(=O)c1cn(C)cn1)CC31CCN(Cc2ccccc2Cl)CC1	1.91
Cc1cccc(-c2ccc([C@H]3[C@@H](CO)N4CCCCN(S(=O)(=O)c5ccccc5C)C[C@@H]34)cc2)c1	3.6
Cc1cccc(-c2ccc([C@H]3[C@H](CO)N4CCCCN(Cc5cncnc5)C[C@@H]34)cc2)c1	-7.37*
O=C(Nc1ccc(F)cc1)N1CCCCN2[C@H](CO)[C@@H](c3ccc(C#CC4CC4)cc3)[C@@H]2C1	1.77
Cc1ccccc1-c1ccc(C2[C@H]3CNC[C@@H]2N3S(=O)(=O)c2ccccc2C)cc1 (some centres not stated)	-0.509
O=C(c1cccc(F)c1)N1CCCCN2[C@H](CO)[C@@H](c3ccc(-c4cccnc4)cc3)[C@H]2C1	2.84
O=C(C1CCCCC1)N1CC(=O)N2[C@H](CO)[C@H](c3ccc(-c4ccccc4F)cc3)[C@@H]2C1	-1.69
COc1ccccc1C#Cc1ccc([C@H]2[C@@H](CO)N3CCCCN(CCC(F)(F)F)C[C@H]23)cc1	-12.3*
O=C(c1ccncc1)N1CCCCN2[C@H](CO)[C@H](c3ccc(C#Cc4ccccn4)cc3)[C@@H]2C1	-0.328
COc1cccc(C#Cc2ccc([C@H]3[C@H](C#N)N(C(=O)C4CC4)[C@H]3CO)cc2)c1	-1.93
O=C(C1CCC1)N1CC(=O)N2[C@H](CO)[C@@H](c3ccc(C#CCc4ccccc4)cc3)[C@@H]2C1	-2.62
COc1cccc(S(=O)(=O)N2CCCCN3[C@H](CO)[C@@H](c4ccc(-c5cccnc5)cc4)[C@@H]3C2)c1	-3.53*
COCC(=O)N1CC(=O)N2[C@H](C1)[C@H](c1ccc(C#CCc3ccccc3)cc1)[C@@H]2CO	1.21
N#C[C@@H]1[C@@H](c2ccc(C#Cc3ccccc3F)cc2)[C@H](CO)N1C(=O)C1CC1	3.94
Cc1cccc(-c2ccc([C@H]3[C@H]4CN(Cc5cncnc5)CCCCN4[C@H]3CO)cc2)c1	-5.97*
O=C(CN1CCOCC1)N1CCCCN2[C@H](CO)[C@H](c3ccc(C#Cc4ccccc4F)cc3)[C@H]2C1	-5.53*
O=C(Nc1cccc(F)c1)N1CC(=O)N2[C@H](CO)[C@@H](c3ccc(-c4cccc(F)c4)cc3)[C@H]2C1	2.15
O=C(c1ccc2c(c1)OCO2)N1CC(=O)N2[C@H](C1)[C@@H](c1ccc(C#CC3CCCC3)cc1)[C@@H]2CO	1.47
CCCNC(=O)N1C[C@@H]2N[C@H](C1)C2c1ccc(-c2cccc(F)c2)cc1 (some centres not stated)	-0.438
CS(=O)(=O)N(CC1CCC1)C[C@@H]1N[C@@H](CO)[C@@H]1c1ccccc1	0.695
O=C(C[C@@H]1CC[C@@H]2[C@H](COC[C@H](O)CN2C(=O)Nc2ccc(F)cc2)O1)NC1CCC1	0.856
O=C(Nc1cccc(F)c1)N1C[C@@H]2[C@H](c3ccccc31)[C@H](CO)N2C(=O)Cc1ccccn1	0.286
CCN(C[C@@H]1[C@@H](c2ccccc2)[C@@H](CO)N1S(C)(=O)=O)C(=O)C1CC1	2.28
COc1ccccc1-c1ccc([C@@H]2[C@@H](C#N)N(C(=O)C3CC3)[C@@H]2CO)cc1	-17*
CCS(=O)(=O)N1CCCCN2[C@@H](CO)[C@H](c3ccc(C#Cc4ccccc4OC)cc3)[C@@H]2C1	-5.88*
O=C(C1CCC1)N1C[C@@H]2[C@H](c3ccccc31)[C@H](CO)N2C(=O)Nc1cccc(F)c1	0.107
O=C(c1ccc(F)cc1)N1CC(=O)N2[C@H](CO)[C@H](c3ccc(/C=C/c4ccccc4)cc3)[C@@H]2C1	1.23
Cc1ccc(CN2CC(=O)N3[C@@H](CO)[C@H](c4ccc(-c5cccnc5)cc4)[C@@H]3C2)cc1	-3.09*
